This note sets out measurements from ChEMBL document CHEMBL1961873, “Compounds: GSK PKIS; Assays: Nanosyn kinase panel” (2012).

The target of test [1] is Serine/threonine-protein kinase MARK2 (Homo sapiens) (UniProt Q7KZI7). To be noted: at 1 µM.
Test [2] deals with PAS domain-containing serine/threonine-protein kinase (Homo sapiens) (UniProt Q96RG2). The settings on record: at 0.1 µM.
Test [3] has the same target. To be noted: at 1 µM.
Test [4] has as its target Phosphorylase b kinase gamma catalytic chain, skeletal muscle/heart isoform (Homo sapiens) (UniProt Q16816). To be noted: at 0.1 µM.
Test [5] has the same target. To be noted: at 1 µM.
Test [6] deals with T1, Phosphorylase b kinase gamma catalytic chain, liver/testis isoform (Homo sapiens) (UniProt P15735).
T1 sequence (whole entry): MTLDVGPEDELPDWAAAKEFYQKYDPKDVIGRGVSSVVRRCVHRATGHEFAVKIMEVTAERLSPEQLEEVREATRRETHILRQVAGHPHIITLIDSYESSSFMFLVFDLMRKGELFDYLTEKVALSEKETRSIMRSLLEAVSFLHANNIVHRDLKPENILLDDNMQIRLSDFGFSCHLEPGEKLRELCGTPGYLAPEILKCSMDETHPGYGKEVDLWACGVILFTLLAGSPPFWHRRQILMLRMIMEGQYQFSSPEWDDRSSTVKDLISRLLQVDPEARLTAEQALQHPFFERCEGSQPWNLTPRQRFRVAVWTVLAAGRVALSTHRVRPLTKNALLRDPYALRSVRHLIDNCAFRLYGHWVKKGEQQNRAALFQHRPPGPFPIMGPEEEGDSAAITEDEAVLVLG
To be noted: at 0.1 µM.

For test [7], the target named is T1, Phosphorylase b kinase gamma catalytic chain, liver/testis isoform (Homo sapiens). The settings on record: at 1 µM.
Test [8] deals with Serine/threonine-protein kinase pim-1 (Homo sapiens) (UniProt P11309). The settings on record: at 0.1 µM.
Serine/threonine-protein kinase pim-1 (Homo sapiens), sequence (P11309 whole entry, looked up): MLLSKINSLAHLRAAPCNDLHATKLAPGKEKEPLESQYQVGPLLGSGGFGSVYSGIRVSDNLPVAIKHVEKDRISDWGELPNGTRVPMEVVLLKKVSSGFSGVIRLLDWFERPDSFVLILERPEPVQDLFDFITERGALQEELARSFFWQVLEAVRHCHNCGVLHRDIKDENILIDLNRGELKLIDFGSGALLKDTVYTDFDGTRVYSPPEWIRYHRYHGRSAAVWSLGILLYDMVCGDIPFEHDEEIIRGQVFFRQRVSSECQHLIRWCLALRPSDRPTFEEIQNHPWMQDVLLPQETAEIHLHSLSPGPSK
The target is the same in test [9]. The settings on record: at 1 µM.
The target in test [10] is Serine/threonine-protein kinase pim-2 (Homo sapiens) (UniProt Q9P1W9). The settings on record: at 0.1 µM.
Serine/threonine-protein kinase pim-2 (Homo sapiens), sequence (Q9P1W9 whole entry, looked up): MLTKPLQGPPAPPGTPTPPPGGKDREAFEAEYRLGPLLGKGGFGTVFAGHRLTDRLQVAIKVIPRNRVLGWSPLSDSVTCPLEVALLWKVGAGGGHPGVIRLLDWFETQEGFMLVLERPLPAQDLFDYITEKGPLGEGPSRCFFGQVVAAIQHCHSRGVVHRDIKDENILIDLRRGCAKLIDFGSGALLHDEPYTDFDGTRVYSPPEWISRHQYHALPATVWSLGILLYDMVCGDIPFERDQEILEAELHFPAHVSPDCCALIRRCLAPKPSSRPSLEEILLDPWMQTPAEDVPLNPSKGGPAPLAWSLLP
Test [11] shares this target. To be noted: at 1 µM.
Test [12] has as its target Serine/threonine-protein kinase pim-3 (Homo sapiens) (UniProt Q86V86). To be noted: at 0.1 µM.
Test [13] shares this target. To be noted: at 1 µM.
Test [14] has as its target T2, MAP kinase-activated protein kinase 5 (Homo sapiens) (UniProt Q8IW41).
T2 sequence (whole entry): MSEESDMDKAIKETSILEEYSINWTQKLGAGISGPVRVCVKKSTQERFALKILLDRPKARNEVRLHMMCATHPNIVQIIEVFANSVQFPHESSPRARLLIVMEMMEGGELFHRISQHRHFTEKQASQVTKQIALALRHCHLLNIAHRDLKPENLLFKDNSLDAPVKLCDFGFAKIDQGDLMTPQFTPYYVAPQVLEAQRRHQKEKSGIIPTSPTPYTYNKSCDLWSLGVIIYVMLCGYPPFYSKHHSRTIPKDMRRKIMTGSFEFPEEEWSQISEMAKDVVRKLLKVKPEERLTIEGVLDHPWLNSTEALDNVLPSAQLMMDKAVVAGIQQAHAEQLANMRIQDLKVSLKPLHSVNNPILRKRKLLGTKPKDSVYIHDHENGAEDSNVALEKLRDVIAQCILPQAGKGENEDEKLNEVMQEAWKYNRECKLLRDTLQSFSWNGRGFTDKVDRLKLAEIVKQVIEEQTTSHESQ
The settings on record: at 0.1 µM.

Test [15] addresses T2, MAP kinase-activated protein kinase 5 (Homo sapiens). To be noted: at 1 µM.
Test [16] has as its target Serine/threonine-protein kinase SIK1 (Homo sapiens) (UniProt P57059). To be noted: at 0.1 µM.
The target is the same in test [17]. To be noted: at 1 µM.
Test [18] has as its target Serine/threonine-protein kinase SIK2 (Homo sapiens) (UniProt Q9H0K1). To be noted: at 0.1 µM.
Test [19] has the same target. The settings on record: at 1 µM.
For test [20], the target named is T3, Serine/threonine-protein kinase TBK1 (Homo sapiens) (UniProt Q9UHD2).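 Note: values are the mean TBK1 inhibition, taken from the GSK PKIS screening data.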
T3 sequence (whole entry): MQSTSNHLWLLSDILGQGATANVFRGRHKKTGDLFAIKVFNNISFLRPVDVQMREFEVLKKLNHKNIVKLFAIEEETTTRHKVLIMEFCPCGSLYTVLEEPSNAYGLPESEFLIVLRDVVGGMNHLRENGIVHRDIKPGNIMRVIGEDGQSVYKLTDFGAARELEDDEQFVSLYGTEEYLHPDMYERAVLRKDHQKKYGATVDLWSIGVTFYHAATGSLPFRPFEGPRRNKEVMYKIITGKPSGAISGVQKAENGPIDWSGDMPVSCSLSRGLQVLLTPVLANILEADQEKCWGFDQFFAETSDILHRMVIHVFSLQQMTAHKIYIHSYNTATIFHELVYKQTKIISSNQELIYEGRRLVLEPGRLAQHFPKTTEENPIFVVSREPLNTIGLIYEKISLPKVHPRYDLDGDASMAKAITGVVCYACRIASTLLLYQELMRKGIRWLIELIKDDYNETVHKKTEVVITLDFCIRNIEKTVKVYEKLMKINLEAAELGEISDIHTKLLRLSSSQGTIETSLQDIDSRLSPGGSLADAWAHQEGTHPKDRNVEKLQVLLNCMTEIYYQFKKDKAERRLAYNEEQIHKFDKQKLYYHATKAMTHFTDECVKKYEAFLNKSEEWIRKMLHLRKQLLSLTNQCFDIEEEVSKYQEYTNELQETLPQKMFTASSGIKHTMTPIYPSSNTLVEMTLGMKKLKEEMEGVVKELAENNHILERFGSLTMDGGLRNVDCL
The settings on record: at 0.1 µM.

Serine/threonine-protein kinase SIK2 (Homo sapiens), sequence (Q9H0K1 whole entry, looked up): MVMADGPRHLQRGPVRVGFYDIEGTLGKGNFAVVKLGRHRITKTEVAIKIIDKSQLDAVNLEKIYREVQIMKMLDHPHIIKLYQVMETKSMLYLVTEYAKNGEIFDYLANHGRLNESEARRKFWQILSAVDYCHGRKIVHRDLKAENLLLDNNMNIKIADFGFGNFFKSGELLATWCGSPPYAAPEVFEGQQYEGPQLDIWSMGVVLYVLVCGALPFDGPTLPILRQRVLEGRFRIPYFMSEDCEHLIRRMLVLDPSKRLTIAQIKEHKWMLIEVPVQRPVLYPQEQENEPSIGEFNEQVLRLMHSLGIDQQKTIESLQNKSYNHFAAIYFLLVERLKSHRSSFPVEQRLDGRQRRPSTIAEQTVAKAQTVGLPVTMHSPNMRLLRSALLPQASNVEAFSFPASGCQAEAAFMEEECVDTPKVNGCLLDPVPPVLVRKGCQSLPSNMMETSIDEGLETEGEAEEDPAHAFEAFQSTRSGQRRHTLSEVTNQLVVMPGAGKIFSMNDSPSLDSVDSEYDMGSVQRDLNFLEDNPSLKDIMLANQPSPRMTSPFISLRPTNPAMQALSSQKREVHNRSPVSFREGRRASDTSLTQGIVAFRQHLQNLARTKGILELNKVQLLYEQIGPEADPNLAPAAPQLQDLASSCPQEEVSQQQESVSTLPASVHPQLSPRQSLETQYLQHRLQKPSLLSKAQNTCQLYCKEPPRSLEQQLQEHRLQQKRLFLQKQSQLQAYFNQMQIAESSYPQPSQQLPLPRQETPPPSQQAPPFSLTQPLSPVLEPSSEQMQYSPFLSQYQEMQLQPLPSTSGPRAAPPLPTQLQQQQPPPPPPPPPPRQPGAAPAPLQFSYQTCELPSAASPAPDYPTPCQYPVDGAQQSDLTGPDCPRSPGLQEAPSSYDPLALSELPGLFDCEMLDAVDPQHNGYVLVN
PAS domain-containing serine/threonine-protein kinase (Homo sapiens), sequence (Q96RG2 whole entry, the tested form may be a part): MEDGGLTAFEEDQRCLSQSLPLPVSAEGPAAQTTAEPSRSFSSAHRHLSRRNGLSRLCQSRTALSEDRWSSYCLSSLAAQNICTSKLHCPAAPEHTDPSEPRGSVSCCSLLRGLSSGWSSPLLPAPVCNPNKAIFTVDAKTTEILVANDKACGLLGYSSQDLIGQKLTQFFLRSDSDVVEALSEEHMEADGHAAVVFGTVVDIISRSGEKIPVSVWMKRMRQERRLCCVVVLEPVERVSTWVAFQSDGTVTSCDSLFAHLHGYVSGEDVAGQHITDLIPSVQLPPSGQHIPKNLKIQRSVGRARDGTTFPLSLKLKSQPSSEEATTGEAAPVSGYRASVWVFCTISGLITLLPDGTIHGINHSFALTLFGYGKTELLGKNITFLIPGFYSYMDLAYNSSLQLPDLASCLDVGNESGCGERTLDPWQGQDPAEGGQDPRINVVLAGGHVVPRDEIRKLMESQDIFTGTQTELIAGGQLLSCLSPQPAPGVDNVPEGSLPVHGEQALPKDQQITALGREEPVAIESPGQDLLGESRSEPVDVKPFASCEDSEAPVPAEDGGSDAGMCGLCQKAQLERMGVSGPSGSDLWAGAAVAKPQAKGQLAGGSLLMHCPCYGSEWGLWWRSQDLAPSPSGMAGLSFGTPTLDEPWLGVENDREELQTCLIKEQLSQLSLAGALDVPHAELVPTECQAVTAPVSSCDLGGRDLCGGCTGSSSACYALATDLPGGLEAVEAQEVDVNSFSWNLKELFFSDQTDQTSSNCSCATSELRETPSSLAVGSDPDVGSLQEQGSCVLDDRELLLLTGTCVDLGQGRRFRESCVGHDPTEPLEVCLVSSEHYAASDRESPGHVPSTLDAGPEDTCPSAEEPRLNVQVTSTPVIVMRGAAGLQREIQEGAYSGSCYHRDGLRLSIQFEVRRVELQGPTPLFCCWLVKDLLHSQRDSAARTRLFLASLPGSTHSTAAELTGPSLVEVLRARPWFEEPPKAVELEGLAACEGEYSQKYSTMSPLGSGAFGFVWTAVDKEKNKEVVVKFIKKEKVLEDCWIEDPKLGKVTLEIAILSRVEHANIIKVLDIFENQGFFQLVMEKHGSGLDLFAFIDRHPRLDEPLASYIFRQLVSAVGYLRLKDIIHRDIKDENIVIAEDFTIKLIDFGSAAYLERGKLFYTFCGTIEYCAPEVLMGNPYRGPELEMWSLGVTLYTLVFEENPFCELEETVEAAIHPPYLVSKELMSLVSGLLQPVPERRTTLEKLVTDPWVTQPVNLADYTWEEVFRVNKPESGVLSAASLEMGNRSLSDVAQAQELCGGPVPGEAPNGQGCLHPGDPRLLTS
Phosphorylase b kinase gamma catalytic chain, skeletal muscle/heart isoform (Homo sapiens), sequence (Q16816 whole entry, looked up, canonical isoform): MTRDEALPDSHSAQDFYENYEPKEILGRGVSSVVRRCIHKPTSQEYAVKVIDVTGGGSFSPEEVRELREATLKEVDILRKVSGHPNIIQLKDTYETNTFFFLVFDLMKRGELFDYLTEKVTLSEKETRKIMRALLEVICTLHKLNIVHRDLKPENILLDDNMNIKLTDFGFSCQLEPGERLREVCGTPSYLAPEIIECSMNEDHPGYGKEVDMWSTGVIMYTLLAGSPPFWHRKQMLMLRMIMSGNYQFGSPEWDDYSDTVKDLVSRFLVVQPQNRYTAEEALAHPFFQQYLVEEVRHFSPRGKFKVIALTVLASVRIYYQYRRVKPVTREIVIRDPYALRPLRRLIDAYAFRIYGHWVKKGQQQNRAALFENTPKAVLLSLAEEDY
Serine/threonine-protein kinase SIK1 (Homo sapiens), sequence (P57059 whole entry): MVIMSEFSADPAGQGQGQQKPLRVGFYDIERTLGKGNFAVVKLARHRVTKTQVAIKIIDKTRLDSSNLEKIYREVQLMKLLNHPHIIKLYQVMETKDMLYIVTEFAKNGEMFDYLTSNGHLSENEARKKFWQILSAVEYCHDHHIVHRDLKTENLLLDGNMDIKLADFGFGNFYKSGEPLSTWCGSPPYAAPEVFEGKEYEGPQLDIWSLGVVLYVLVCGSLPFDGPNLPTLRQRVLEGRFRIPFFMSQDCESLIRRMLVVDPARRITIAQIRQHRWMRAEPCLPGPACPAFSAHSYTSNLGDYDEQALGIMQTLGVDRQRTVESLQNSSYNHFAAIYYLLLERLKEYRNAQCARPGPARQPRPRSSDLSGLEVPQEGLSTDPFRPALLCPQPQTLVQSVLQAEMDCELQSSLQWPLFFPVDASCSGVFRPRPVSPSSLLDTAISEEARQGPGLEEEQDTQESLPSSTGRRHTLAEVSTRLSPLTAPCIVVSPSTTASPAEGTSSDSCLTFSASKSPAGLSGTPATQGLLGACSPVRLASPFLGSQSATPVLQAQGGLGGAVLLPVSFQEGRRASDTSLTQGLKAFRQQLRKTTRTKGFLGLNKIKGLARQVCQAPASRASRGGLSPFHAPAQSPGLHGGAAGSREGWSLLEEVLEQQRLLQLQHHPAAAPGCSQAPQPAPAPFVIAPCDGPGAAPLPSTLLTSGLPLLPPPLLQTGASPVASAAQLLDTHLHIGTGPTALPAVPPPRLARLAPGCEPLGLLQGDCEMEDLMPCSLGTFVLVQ

Regarding `COc1ccc(Nc2ncc(-c3ccccc3)o2)cc1OC`, the inhibition in test [1] worked out at 16.8%; in test [2], 0.54%; in test [3], 0.81%; in [4], 5.28%; in test [5] it was 28.9%; in test [6], 0.22%. Also, the inhibition was determined as 2.01% in test [7]; 1.41% in test [8]; 2.22% in test [9]; 1.11% in [10]; 1.95% in test [11]; 0.89% in test [12]. In addition, the inhibition in test [13] was 1.57%; in [14], -0.17%; in test [15], -1.05%; in test [16], 2.55%; in test [17] it was 28.9%; in test [18], 1.69%. Moreover, the inhibition in [19] is 39%; in test [20], -0.12%.

In the case of `COC(=O)Nc1nc2ccc(Oc3ccc(NC(=O)Nc4cc(C(F)(F)F)ccc4F)cc3)cc2s1`, the inhibition in test [1] was -0.26%; in test [2] it was -0.29%; in [3], -0.57%; in test [4], -9.77%; in [5], 1.81%; in test [6], -0.83%. Further, the inhibition is -1.17% in test [7]; 0.9% in test [8]; 1.19% in test [9]; -0.21% in [10]; 0.12% in test [11]; 0.39% in test [12]. The inhibition was 0.5% in test [13]; 0.07% in test [14]; -0.36% in [15]; -0.78% in test [16]; 0.54% in test [17]; 0.97% in test [18]. The values for the inhibition in [19] and in test [20] were -6.65% and -0.35%, respectively.

On to `CC(C)c1ccc(-c2cc(-c3c[nH]nc3-c3ccccn3)ccn2)cc1`, for which the inhibition was -0.26% in test [1]; -0.36% in test [2]; -1.24% in [3]; 0.46% in [4]; 1.25% in test [5]; -0.69% in test [6]. In addition, the inhibition is -0.76% in [7]; 0.3% in [8]; -0.2% in [9]; -0.34% in test [10]; -0.1% in [11]; 0.23% in [12]. In addition, the inhibition in test [13] is -0.66%; in test [14], 0.04%; in test [15], -0.19%; in test [16], 0.32%; in test [17], 0.87%; in test [18], -2.6%. In addition, the inhibition in test [19] is -1.02%; in test [20], 0.97%.

For `COc1cc(Nc2ncc(-c3ccccc3)o2)cc(OC)c1`, the inhibition in test [1] is 2.52%; in test [2], -1.02%; in test [3] it was -0.79%; in test [4], 5.83%; in test [5], 14.1%; in test [6], 4.54%. Further, the inhibition amounted to 5.45% in [7]; 1.14% in test [8]; 1.63% in test [9]; 0.58% in [10]; 0.6% in test [11]; 0.03% in test [12]. The inhibition in test [13] was -0.34%; in test [14] it was 1.24%; in test [15] it was 2.34%; in test [16], 6.1%; in [17], 20.6%; in test [18], 7.38%. For the same compound, the inhibition is 33.8% in test [19] and 2.71% in test [20].

`Cc1c2ccc(N(C)c3ccnc(Nc4cccc(S(N)(=O)=O)c4)n3)cc2nn1C`: the inhibition in test [1] was 4.84%; in [2] it was 0.26%; in test [3] it was -1.92%; in [4] it was 4.4%; in [5], 7.27%; in test [6], 4.88%. For the same compound, the inhibition was 3.28% in test [7]; 0.43% in [8]; 1.01% in test [9]; -3.44% in [10]; -3.16% in test [11]; -1.16% in test [12]. In addition, the inhibition in test [13] was -2.47%; in [14], 1.9%; in [15], 1.08%; in [16], 4.24%; in test [17] it was 27.6%; in test [18], 3.64%. For the same compound, the inhibition was determined as 9.51% in [19] and 4.99% in test [20].

As for `CCCNc1cccc(-n2ncc3c(N/N=C/c4ccncc4)ncnc32)c1`, the inhibition in test [1] was determined as 4.97%; in [2], 1.18%; in [3] it was 3.05%; in [4], 2.76%; in test [5], 19.5%; in test [6] it was 2.56%. In addition, the inhibition in test [7] is 7.69%; in test [8], 0.64%; in test [9], 1.01%; in test [10] it was 1.23%; in test [11], 0.32%; in [12] it was 3.58%. For the same compound, the inhibition in test [13] was 4.06%; in test [14], 0.95%; in test [15] it was 1.6%; in [16], 3.14%; in test [17], 9.54%; in [18], -0.68%. Moreover, the figures for the inhibition in [19] and in test [20] were 21.1% and 2.22%, respectively.

Regarding `FC(F)(F)CNc1nccc(-c2cnn3ncccc23)n1`, the inhibition in test [1] amounted to 2.13%; in [2], 1.06%; in [3], 0.79%; in [4], 3.02%; in [5], 6.43%; in [6], 3.98%. Also, the inhibition in [7] is 4.36%; in test [8] it was 0.08%; in test [9], 3.03%; in [10], -0.09%; in [11], 1.1%; in test [12], -0.3%. Moreover, the inhibition is 1.93% in test [13]; 1.14% in test [14]; 0.15% in [15]; 2.46% in test [16]; 1.86% in test [17]; -0.9% in [18]. Further, the inhibition in test [19] amounted to 0.27%; in test [20], 1.42%.

Broadly, the inhibition is the change of the read-out against control, counted positive when it falls.
